Sampled rows, rich in hits. Any-hit rate of the full collection: about 4%.
Casp7 inh = allosteric or competitive inhibitors of human caspase-7; AID 889; recombinant caspase-7, Ac-DEVD-AFC fluorescence rate; P55210; Potency, µM (doses to about 57.5 µM), without a hit: top-dose activity change, negative = inhibition, usual class: inhibitors; 75,000 compounds, 0.02% hits; active means well fitted inhibition curve with a large enough effect in the main read-out, with a control signal flat, not every such curve was filed as active; inconclusive means small, poorly fitted or top-dose-only effect, or a change in a side signal; further: % of control where 0% means no effect
Casp1 inh = caspase-1 (human) inhibition, allosteric or competitive. P29466. Caspase-1 enzyme, Ac-WEHD-AFC fluorogenic rate. Potency, µM (doses to about 57.5 µM), without a hit: at the highest dose activity change, negative = inhibition, usual class: inhibitors. 75,000 compounds, 0.03% hits;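 further: plate controls were vehicle for no effect and no substrate for full effect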
TSHR ag = TSH receptor (human) agonism; HEK293-CNG-TSHR cells (CNG channel as cAMP sensor), membrane potential dye, cAMP; Potency, µM (doses to about 57.1 µM), for the others: at the top dose activation, hits mostly activators; 73,000 compounds, 0.48% hits; AID 926; active means well fitted activation curve with a large enough effect in the main read-out, with a control signal flat, not every such curve was filed as active; inconclusive means small, poorly fitted or top-dose-only effect, or a change in a side signal; inactive means no such curve, though single readings can be large or run the other way; % of control where 0% means no effect;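 further: the control signal comes from parental cells without the receptor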
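cAMP rise detected as CNG-channel membrane depolarization by fluorescent dye (emission 590 nm), 30 min after compound, following 60 min dye loading containing 100 uM RO 20-1724 at room temperature. Cells: TSHR/CNG HEK 293, with parental CNG HEK 293 as control.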
Bst PK mod = pyruvate kinase (B. stearothermophilus) modulation | Potency, µM | AID 361 | purified pyruvate kinase, luminescence ATP production; ribose 5-phosphate activator present at AC10 | 51,000 compounds, 1.2% hits; in the data active means potency below about 11 µM; inconclusive means mostly about 12 µM to 25 µM;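 the screen sought inhibitors and activators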;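 further: scaled between full activation by ribose 5 phosphate and full inhibition by luteolin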
HEK293 cAMP ctrl = raises cAMP in parental HEK293 cells, TSHR agonist counter-screen; Potency, µM (highest dose often 57.1 µM), for the others: at the top dose activation, actives largely listed as activators; AID 938; parental HEK293 CNG cAMP sensor, membrane potential fluorescence; 73,000 compounds, 2.5% hits; further: % of control where 0% means no effect; nearly all actives have a fitted effect of over 55% in size
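Parental HEK 293 cells stably expressing a cAMP-gated CNG channel were loaded with membrane potential dye containing 100 uM RO 20-1724 for 60 min. Compound added for 30 min; depolarization read as fluorescence intensity at 590 nm.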
GBA activity = human lysosomal glucosylceramidase modulation; P04062; purified enzyme, resorufin glucoside fluorescence (screen aimed at inhibitors), 20 min; Potency, µM; 48,000 compounds, 1.1% hits; in the data active means potency below about 15 µM; inconclusive means mostly about 16 µM to 33 µM;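 further: the screen sought inhibitors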
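Compounds titrated against 0.2 nM normal enzyme, 30 uM resorufin beta-D-glucopyranoside substrate, citrate/phosphate buffer with taurocholate and tween-20, pH 5.9. Reaction ran 20 min at room temperature; fluorescence (Ex 548/Em 600) gave AC50.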
Starred values were filed as active, the others as inactive; i = inactive; ? = inconclusive; . = not tested or not shown; [ ] = remark or other dose. Unless noted, the call rests on the fitted dose curve; in most records, active means well fitted curve in the direction sought with a large enough effect; inconclusive means small, poorly fitted or top-dose-only effect, or another doubt; inactive means no such curve, though single readings can be large; an effect the other way counts as inactive or inconclusive. Potency means the concentration at half of the fitted maximal effect.

SMILES	Casp7 inh	Casp1 inh	TSHR ag	Bst PK mod	HEK293 cAMP ctrl	GBA activity
CC(CO)(CO)Nc1ncnc2ccccc12	2.6%[11.5 µM]	9.4%[11.5 µM]	-1.6%[11.4 µM]	.	11.4%[11.4 µM]	.
CCCCn1c(CN(Cc2ccccc2)Cc2ccccc2)nc2c1c(=O)n(C)c(=O)n2C	-0.5%	-1.1%	?	>57	?	>76.9
COc1ccccc1NC(=O)CN1CCN(c2ccc(Cl)cc2)CC1	-1.7%	-4.2%	?	>57	20µM*	>76.9
Cc1ccc(Cl)cc1N1CCN(Cc2nnnn2C2CCCCC2)CC1	-4.3%	-1.6%	?	>57	12.6µM*	?
CCc1ccc2oc(-c3cc(N)ccc3O)nc2c1	-10.6%	-9.4%	-22.0%	1.24*	-11.3%	>76.9
CCc1cccc(NC(=O)c2ccc(NS(=O)(=O)c3c(C)noc3C)cc2)c1	1.6%	0.4%	-11.3%	>57	-14.1%	?
COc1ccc(Cl)cc1NC(=O)CN(C(=O)c1ccco1)C1CCCCC1	-1.0%	-0.9%	?	>57	3.98µM*	?
NC(=O)C1=CN([C@@H]2O[C@@H](COP(=O)(O)OP(=O)(O)OC[C@@H]3O[C@H](n4cnc5c(N)ncnc54)[C@@H](OP(=O)(O)O)[C@@H]3O)[C@H](O)[C@@H]2O)C=CC1	0.1%	1.6%	?	.	?	.
CC(C)[C@@H]1NC(=O)[C@H](CCCCN)NC(=O)[C@H](Cc2c[nH]c3ccccc23)NC(=O)[C@H](Cc2ccc(O)cc2)NC(=O)[C@H](C)N(C)C(=O)[C@H](Cc2ccccc2)NC1=O	2.5%	1.7%	3.0%	.	2.7%	.
CCc1c2c(nc3c(C(C)C)cccc13)-c1cccc(=O)n1C2	-22.5%	-14.1%	?	.	25.1µM*	.
C/C(=N\NC(=O)c1ccncc1)c1ccc2ccccc2c1O	-3.8%[11.5 µM]	-4.1%[11.5 µM]	4.3%[11.4 µM]	.	-10.9%[11.4 µM]	.
Nc1ccc2oc(-c3ccccn3)nc2c1	-2.3%	-5.9%	-3.4%	.	-5.5%	>76.9
CSc1nc(N(CCO)CCO)c2sc3nc(-c4ccco4)c4c(c3c2n1)CCC4	-5.0%	-5.2%	?	>57	25.1µM*	>76.9
NCCCCCc1nnc(SCC(=O)Nc2cccc(Cl)c2)o1	-1.1%	-2.6%	15.8µM*	>57	3.6%	>76.9
O=C(Nc1ccccc1)NC1CCN(Cc2nnnn2C2CCCCC2)CC1	-0.8%	-1.6%	1.0%	>57	-3.6%	>76.9
COC(=O)C1=C(C)OC(N)=C(C#N)C1c1ccccc1 (stereo unspecified)	-9.7%	-2.4%	3.2%	>57	23.1%	>76.9
CCCn1c(=O)c2ccccc2n2c(SCCOc3ccccc3)nnc12	-0.8%	-0.7%	?	.	10µM*	>76.9
CCc1ccc2oc(-c3cc(N)cc(C)c3O)nc2c1	-15.6%	-9.3%	-38.5%	3.55*	-14.3%	>76.9
COC(=O)c1c(NC(=O)c2ccco2)sc(C(=O)Nc2ccc(F)cc2)c1C	-1.2%	-9.9%	?	>57	25.1µM*	>76.9
COc1ccccc1NC(=O)CN1CCN(c2ccccc2F)CC1	0.6%	-1.2%	12.2%	>57	25.5%	>76.9
CN(C)CCN(Cc1ccccc1)S(=O)(=O)c1cccc2cccnc12	1.4%	1.2%	13.9%	.	11.0%	.
Cc1ccccc1NS(=O)(=O)c1cccc(-c2nnc(-c3ccccc3)o2)c1	-4.5%	-2.8%	?	.	6.31µM*	.
N[C@@H](CO)C(=O)NNCc1ccc(O)c(O)c1O	0.3%[25.7 µM]	-3.5%[25.7 µM]	-12.5%[25.6 µM]	.	-1.3%[25.6 µM]	.
CC[C@H](NC(=O)c1c(C)c(-c2ccccc2)nc2ccccc12)c1ccccc1	-1.9%	2.7%	?	.	15.8µM*	.
COC(=O)c1c(NC(=O)c2ccco2)sc(C)c1C	-28.8%	.	.	>57	26.2%	i
SMILES	Casp7 inh	Casp1 inh	TSHR ag	Bst PK mod	HEK293 cAMP ctrl	GBA activity
COCCNc1ncnc2c1cnn2-c1ccc(Cl)cc1	.	.	.	10*	.	.
CN(C)c1ccnc(-c2ccccc2C(F)(F)F)n1	1.7%	-0.4%	?	.	?	.
CC1=C(C(=O)OCc2ccccc2)C(c2ccco2)C2=C(CC(C)(C)CC2=O)N1 (stereo unspecified)	-22.4%	-14.3%	.	.	12.0%	.
Cc1noc(C)c1-c1ccc2ncnc(N(C)Cc3ccco3)c2c1	0.1%	-1.6%	?	.	?	.
COC(=O)[C@@]1(Cc2ccc(OC)cc2)[C@H]2c3cc(C(=O)N4CCCC4)n(CCO)c3C[C@H]2CN1C(=O)c1ccccc1	-1.4%	-1.2%	1.5%	.	15.7%	.
O=C(Nc1cccc(Cn2cccn2)c1)c1cc2c(s1)CCCC2	-0.9%	-1.4%	.	i	28.2%	>76.9
OCCOCCNc1ncnc2c1cnn2-c1ccc(Cl)cc1	.	.	.	11*	.	.
CCc1nnc(NC(=O)c2ccc(OC)cc2OC)s1	-0.8%	-4.9%	?	.	25.1µM*	.
COc1ccc(Oc2cn[nH]c2-c2ccc(O)cc2O)cc1	-1.1%	-1.4%	?	>57	2µM*	>76.9
Cc1ccc2cc(C#N)c(NCCNC(=O)C3CC3)nc2c1C	?	.	?	>57	25.1µM*	>76.9
CCCCc1ccc(Nc2ncnc3nc[nH]c23)cc1	-2.2%	-3.2%	6.1%	.	-23.0%	.
CCOc1ccc(-c2nnc(-c3ccncc3)o2)cc1	0.0%	-1.3%	4.7%	2.08*	17.9%	>76.9
Cc1c(-c2ccccc2)nc2ccccc2c1C(=O)O	0.1%	0.5%	.	>57	7.1%	>76.9
CC(=O)c1cccc(NC(=O)c2cc(-n3cnnc3)ccc2Cl)c1	0.6%	0.1%	1.8%	>57	2.4%	>76.9
COc1ccc(-c2cn3c4c(sc3n2)CCCC4)cc1	-2.5%	-3.8%	16.1%	0.541*	13.1%	>76.9
Cc1cccc(N2CSC3=C(C#N)C(c4ccc(C)o4)CC(=O)N3C2)c1 (stereo unspecified)	?	?	1.7%	>57	-3.8%	15*
Clc1ccc(-n2nnnc2-c2ccccc2)cc1Cl	-1.6%	-1.3%	?	.	25.1µM*	.
CC(C)OCCCNc1ncnc2c1cnn2-c1ccccc1	.	.	.	8.88*	.	.
COc1ccc([C@@H](Nc2ccccn2)c2cc(C(C)(C)C)cc(C(C)(C)C)c2O)cc1	-0.8%[11.5 µM]	0.0%[11.5 µM]	4.3%[11.4 µM]	.	1.5%[11.4 µM]	.
O=C(c1csc2c1CCCC2)N1CCN(c2ncccn2)CC1	-1.5%	-0.1%	14.8%	.	18.8%	>76.9
COc1cc(-c2ccc(N=Nc3ccc4c(S(=O)(=O)O)cc(S(=O)(=O)O)c(N)c4c3O)c(OC)c2)ccc1N=Nc1ccc2c(S(=O)(=O)O)cc(S(=O)(=O)O)c(N)c2c1O	-11.0%	-3.7%	-20.9%	.	-16.4%	.
COc1ccc(OC)c(C2=Nn3c(nnc3-c3ccco3)SC2)c1	.	.	.	>11.4	.	.
CC1Cn2c(nnc2-c2cccc(Cl)c2)S1 (stereo unspecified)	2.0%	-3.1%	6.2%	.	8.1%	.
COc1ccccc1NC(=O)CSc1nnc(-c2ccccn2)n1Cc1ccco1	0.0%	-2.0%	.	.	-8.2%	>76.9
NCCNC(=S)S	-1.1%[11.5 µM]	-1.6%[11.5 µM]	-0.4%[11.4 µM]	.	-1.3%[11.4 µM]	.

Screening data: PubChem BioAssay, National Center for Advancing Translational Sciences (NCATS)
